Data taken from PubChem BioAssay AID1578 (Sanford-Burnham Center for Chemical Genomics, 2009).
The campaign covered roughly 290,000 compounds. About 3,000 (1%) were called active. The entries come from a sample that favours actives as a whole. Unmarked numbers belong to inactive results. Cut-off read from the data, not from the text of the source: active = inhibition mostly above about 36% (no sharp cut-off); inactive = mostly below about 34%.

Assay: inhibition of NOD1-driven NF-kB reporter – cell-based, luminescence, uHTS, primary screen (AID 1578);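 note: HEK-293T reporter cells stimulated with the NOD1 agonist gamma-tri-DAP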
Conditions: NOD1-driven NF-kB luciferase reporter cells, at 4 µM, stronger effect = higher value

SMILES | inhibition
Cc1ccc2nnnc(-c3ccccc3)c2c1 | -32.7%
Clc1ccccc1-c1nn2c(-c3ccncc3)nnc2s1 | 64.5%
Cc1ccc2[nH]cc(C(=O)CN3CCN(c4ccccn4)CC3)c2c1 | -23%
c1ccc(OCCOCCN2CCOCC2)cc1 | 7.9%
CCCC(=O)C1=C(O)C(C(=O)OC)C(C)(C)CC1=Nc1ccccc1 (stereo not given) | -9.6%
COc1ccc(C)cc1NC(=O)NNC(=O)C(C)Oc1ccc(F)cc1Cl (stereo not given) | -17.8%
N=c1oc2ccc(Cl)cc2cc1C(=O)Nc1ccc(F)cc1 | -7.8%
CCn1cc(/C=N/NC(=O)c2cc3c(ccc4ccccc43)o2)c2ccccc21 | 32%
COc1cccc(CC(NC(C)=O)C(=O)NC2CCN(c3c4c(nc5ncnn35)CCC4)CC2)c1OC (stereo not given) | -26.4%
CC(=O)N1c2ccc(S(=O)(=O)N3CCC(C(=O)Nc4ccccn4)CC3)cc2CC1C (stereo not given) | -41.4%
COc1ccc(C2C(C#N)=C(N)N(c3cccnc3)C3=C2C(=O)CC(C)(C)C3)cc1OC (stereo not given) | 63.5% (active)
CCOc1ccc(NC(=O)c2cc(=O)[nH]c3ccccc23)cc1 | -21.6%
O=C(C1CC1)N1N=C(c2ccncc2)CC1(O)C(F)(F)F (stereo not given) | -21.3%
N#Cc1c(-c2ccccc2)nc(SCc2ccc(Cl)cc2)[nH]c1=O | -2.4%
O=[N+]([O-])c1ccc(Sc2cccc[n+]2[O-])c2nonc12 | 106% (active)
Cc1nn(C)cc1/C=N\NC(=O)Cc1ccc([N+](=O)[O-])cc1 | -27.7%
CSc1nc(C)cc(OCCNS(=O)(=O)c2cc(C)ccc2C)n1 | -15%
Cc1ccc(CNC(=O)Cc2ccc(-n3cccc3)cc2)cc1 | -32.1%
CCOc1ccc(NS(=O)(=O)c2ccc(C(=O)N(CC)CC(=O)NCc3cccs3)cc2)cc1 | -1.7%
CS(=O)(=O)N(CCC#N)Cc1ccc(/C=C2\C(=O)Nc3ccccc32)o1 | 57.1% (active)
Cn1c(Oc2ccc(Cl)cc2)c(C=O)c2ccccc21 | 22.8%
CCOc1cc(/C=C2\COc3ccccc3C2=O)ccc1OCC(=O)N(C)C | 30.7%
COc1ccc(-c2nc3c4c(ncn3n2)-c2ccccc2CC42CCCC2)cc1 | -3.6%
N#C/C(=N\Nc1ccc(Cl)cc1)C(=O)c1ccsc1 | 75.6% (active)

SMILES | inhibition
CCOC(=O)c1[nH]n(-c2ccc(Cl)cc2)c(=O)c1C | -33.9%
COC(=O)COc1cccc2c(=O)n(CC(=O)NCCc3ccccc3)ccc12 | -38.1%
Oc1ccc(/C=N/Nc2ccnc3cc(Cl)ccc23)c(O)c1O | -3.8%
Cc1ccc(C(=O)CC(=O)c2ccccc2)cc1 | -42.7%
Cc1[nH]nc(SCC(=O)Nc2cccc(O)c2)c1[N+](=O)[O-] | -37.4%
O=C(Nc1ccc(C(=O)O)cc1)Nc1cccc([N+](=O)[O-])c1 | -12.4%
CN(C)C=NC(=O)c1cc(C(=O)c2ccccc2Cl)c[nH]1 | -1.9%
Cc1ccc([N+](=O)[O-])cc1NC(=O)CN(C1CCCCC1)S(=O)(=O)c1ccc(Cl)cc1 | -5%
COCCn1c(C)cc(C(=O)CSc2nc(C)c(C)c(C)n2)c1C | -5.4%
Nn1c(Cc2ccccc2)n[nH]c1=S | -24.7%
O=C1CN(/N=C/c2ccc([N+](=O)[O-])o2)C(=O)N1 | -4.5%
CC(C)Cn1c(N)c(C(=O)COC(=O)c2ccc(O)cc2)c(=O)n(C)c1=O | -0.8%
COc1ccc(CNCc2ccc(F)cc2)c(OC)c1 | -19.8%
O=C(O)c1cc(-c2ccco2)nc2cc3ccccc3cc12 | -6.3%
CCCCn1c(=O)[nH]c(=O)c2c1nc(CN1C(=O)c3ccccc3S1(=O)=O)n2CCC | -23.3%
CCCCCCCCNc1ncnc2ccccc12 | 54.9%
CCN1C(=O)/C(=C/c2nc3ccccc3c(=O)[nH]2)c2ccccc21 | 21.1%
CCC(C)(C(=O)NC1CCCCC1)N(C(=O)CNC(C)=O)c1c(C)n(C)n(-c2ccccc2)c1=O (stereo not given) | -13.9%
Cc1cc(OC(=O)c2ccccc2)n(CCC#N)n1 | 6.7%
CCSc1nsc(NC(=O)Nc2ccccc2F)n1 | -1.8%
O=C(Cc1ccccc1)NN1C(=O)C2C3C=CC(C3)[C@@H]2C1=O (stereo not given in full) | -12.9%
N#CC(c1nc2ccccc2nc1OCCO)S(=O)(=O)c1ccccc1 (stereo not given) | -3.6%
COc1cccc(/C=N/Nc2ccc(C(=O)O)cc2)c1O | 104% (active)
Nc1[nH]c(N=NC(=O)c2ccc(Cl)cc2)c2ccccc12 | -25.6%

SMILES | inhibition
CNC(=S)N/N=C/c1c(C)c(C(=O)c2ccc(F)cc2)n2ccccc12 | 0.6%
CCC(=O)c1cccc2c1N=CC1=C(CC(C)(C)CC1=O)N2 | -20.6%
COCC(C)n1c(SC(C)C(=O)NC2CCCCC2C)nc2ccccc2c1=O (stereo not given) | -27.1%
Cc1ccsc1C(=O)NNC(=O)C1C2C=CC(C2)C1C(=O)O (stereo not given) | 72.2% (active)
COc1ccc(/C=N\n2nnc3ccccc32)cc1 | 42% (active)
CC(NC(=O)NC(=O)c1ccc(Cl)cc1Cl)C1CC1 (stereo not given) | -53%
O=S(=O)(Nc1ccc2c(c1)CCC2)c1cccs1 | 11.6%
O=C(Nc1ccccc1)Nc1ncc([N+](=O)[O-])s1 | -0.5%
COc1ccc(/C=N/NC(N)=S)cc1 | -8.2%
Cc1nn(-c2nc3ccccc3[nH]2)c(N)c1-c1ccccc1 | -44.1%
N#Cc1ccc(Oc2ccc(-c3nc4ccccc4nc3-c3ccccc3)cc2)cc1C#N | 3.3%
O=C(Nc1ccncc1)c1cccs1 | 37.2%
Cc1ccc(/C=N/NC(=S)N2CCOCC2)cc1 | 39.7%
O=CNCCc1nc2ccccc2n1CCc1ccccc1 | 15%
CC1CCc2nc(/C(C#N)=C/c3ccncc3)sc2C1 (stereo not given) | 64.3% (active)
CC1CCN(C(=O)c2ccccc2NC(=O)c2cccc(S(=O)(=O)N(C)C)c2)CC1 | -46.2%
COc1cc(/C=N/O)ccc1OCc1ccc(Cl)cc1 | -6.6%
COc1cc(/C=C2\C(=O)NN(c3ccccc3)C2=O)cc([N+](=O)[O-])c1O | -38.3%
CC(C)Oc1ccccc1/C=N/NC(=O)c1ccccc1Cl | 0.5%
COc1cccc(CNC(=O)Cc2ccc(Br)cc2)c1 | -16.7%
Cn1ncc(Br)c1C(=O)N/N=C/c1cccc(OC2CSC2)c1 | 60.4% (active)
COc1ccc(C(C(=O)NCC2CCCO2)N(C(=O)CNC(=O)c2cccs2)c2ccc(C)cc2)cc1OC (stereo not given) | 4.3%
COC(=O)c1ccccc1NC(=O)Nc1cc(C)ccn1 | -16.6%
O=C1CC(Cc2ccc(Br)cc2)C(=O)N1c1ccccc1 (stereo not given) | -19.8%

SMILES | inhibition
O=C(N/N=C/c1ccc([N+](=O)[O-])o1)c1cc2c(ccc3ccccc32)o1 | 41.1%
COCc1cc(N2CCOCC2)nc(SCc2ccc(Cl)cc2)n1 | 52.1% (active)
CCOc1ccc(-c2c(=O)n(OCC)c3ccccc3[n+]2[O-])cc1 | 3.2%
Cc1csc(NC(=O)c2cc3c(s2)CCCCC3)n1 | 73.7% (active)
Cc1onc(-c2c(F)cccc2Cl)c1C(=O)NC(=S)NC1CCS(=O)(=O)C1 (stereo not given) | -19.3%
O=C(O)C(Cc1ccccc1)N1C(=O)/C(=C/c2ccccc2)SC1=S (stereo not given) | 40.1%
Cc1cc(C)c(C#N)c(SCC(=O)N2CCCCC2)n1 | -5.5%
O=c1[nH]c(CCl)nc2cc(-c3ccc(Cl)cc3)sc12 | 92.6% (active)
CN(Cc1ccccc1)S(=O)(=O)c1ccc(Cl)c(C(=O)NCc2ccc3c(c2)OCO3)c1 | -8.3%
Cc1ccc(C2=NN(C3=NN=C(N)Cc4ncnn43)C(O)(C(F)(F)F)C2)cc1 (stereo not given) | -15.4%
CC(CCc1ccccc1)NC(=S)NC(=O)c1ccco1 (stereo not given) | -37%
COc1ccc(/C(C)=N/NC(=O)c2nnn(-c3nonc3N)c2CN(C)c2ccccc2)cc1 | -7.2%
CC(C)CCNC(=O)c1ccc2c(SCC(=O)O)c3c(nc2c1)CCCC3 | -29.5%
Cc1cc(C(F)(F)F)c(C#N)c(SCC(=O)Nc2nc3ccccc3s2)n1 | -5.2%
Nc1nonc1C(=O)NCCNC(=O)c1cccc(Cl)c1 | -28.8%
COc1ccc(CCNC(=O)CSc2nc3ccccc3o2)cc1 | -19.1%
CN(C)c1ccc(Nc2nc(N)c3ccccc3n2)cc1 | 73.8% (active)
C=CCNc1cnn(-c2ccc(C)cc2)c(=O)c1Sc1ccc(C)cc1 | 11.6%
COc1ccc(OCC(=O)Nc2ccc3c(c2)nc(CCN2CCCCC2)n3C)cc1 | -22.2%
CCCCC/C(=N\NC(=O)Nc1ccccc1)c1ccccc1 | -2.9%
C=CCc1c(OC(C)=O)c2ccccc2n(C)c1=O | -38%
Cn1nc([N+](=O)[O-])c(C(C#N)c2ccccn2)c(Cl)c1=O (stereo not given) | -21.4%
Cc1cc(NC(=O)CSc2cn(CCNC(=O)c3ccc(Cl)cc3)c3ccccc23)no1 | 75.9% (active)
